In PubChem BioAssay (Tox21):
Where “and” joins values, the source holds several entries; their conditions need not be identical. Identical values can stand only once. Results filed as inconclusive are left out. The source holds several records for some structures; these can differ, active in one and inactive in another. Calls of active or inactive are those of the source. Unless noted, calls follow the shape of the dose curve; as a rule, active = well fitted curve in the direction sought with a large enough effect in the repeat runs; inconclusive = weak or mixed curves; inactive = no such curve, though single readings can be large; an effect the other way counts as inactive or inconclusive.

Legend:
[1] = A CellTox Green Cytotoxicity Assay to monitor cytotoxicity in HEK293 cells - 32 hour (AID 1224881); also: nearly all actives have a fitted effect of over 40% in size; also: potency is read from the fitted curve at half-maximal effect
Method in brief: (§1)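 Dead-cell fluorescence measured kinetically: asymmetric cyanine dye, HEK293, 600 cells/well, 5 h settle, 23 nL cpd/DMSO, 37 C, reads 0–40 h every 8 h.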

[2] = A CellTox Green Cytotoxicity Assay to monitor cytotoxicity in HepG2 cells - 0 hour (AID 1224882); also: nearly all actives have a fitted effect of over 35% in size
Method in brief: (§2)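 First, HepG2 cells (600/well) mixed with reagent were plated; second, after 5 h at 37 C they received compounds via pintool; third, fluorescence was measured at 0 h through 40 h at 8 h intervals.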

[3] = A CellTox Green Cytotoxicity Assay to monitor cytotoxicity in HepG2 cells - 32 hour (AID 1224883); also: nearly all actives have a fitted effect of over 50% in size; also: potency is read from the fitted curve at half-maximal effect
Method in brief: as §2

[4] = A CellTox Green Cytotoxicity Assay to monitor cytotoxicity in HEK293 cells - 8 hour (AID 1224884); also: nearly all actives have a fitted effect of over 35% in size; also: potency is read from the fitted curve at half-maximal effect
Method in brief: as §1

[5] = qHTS RealTime-Glo MT Cell Viability Assay in HepG2 cells - 16 hour (AID 1224885); also: nearly all actives have a fitted effect of over 50% in size; also: potency is read from the fitted curve at half-maximal effect
Method in brief: (§3)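 Tox21 10K library screened in qHTS format on HepG2 cells carrying RealTime-Glo reagents. Compounds were added after a 5 h preincubation, and the luminescent signal from continuous culture was measured repeatedly during 40 h treatment.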

[6] = qHTS RealTime-Glo MT Cell Viability Assay in HEK293 cells - 24 hour (AID 1224886); also: nearly all actives have a fitted effect of over 50% in size; also: potency is read from the fitted curve at half-maximal effect
Method in brief: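 Luminescence generated by NanoLuc from substrate produced by living HEK293 cells served as the viability signal. Each value reflects the reading at its stated time point during continuous 40 h compound exposure at 37 C.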

[7] = qHTS RealTime-Glo MT Cell Viability Assay in HEK293 cells - 8 hour (AID 1224887); also: nearly all actives have a fitted effect of over 50% in size; also: potency is read from the fitted curve at half-maximal effect
Method in brief: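 600 HEK293 cells per well, dispensed already mixed with RealTime-Glo MT reagents. Compound dosing came 5 h later. The same wells were read for luminescence at 0, 8, 16, 24, 32 and 40 h of exposure at 37 C.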

[8] = A CellTox Green Cytotoxicity Assay to monitor cytotoxicity in HEK293 cells - 16 hour (AID 1224888); also: nearly all actives have a fitted effect of over 35% in size; also: potency is read from the fitted curve at half-maximal effect
Method in brief: as §1

[9] = qHTS RealTime-Glo MT Cell Viability Assay in HepG2 cells - 0 hour (AID 1224889); also: nearly all actives have a fitted effect of over 50% in size; also: potency is read from the fitted curve at half-maximal effect
Method in brief: as §3

[10] = A CellTox Green Cytotoxicity Assay to monitor cytotoxicity in HepG2 cells - 8 hour (AID 1224890); also: nearly all actives have a fitted effect of over 45% in size; also: potency is read from the fitted curve at half-maximal effect
Method in brief: as §2

[11] = qHTS assay to identify small molecule antagonists of the estrogen receptor alpha (ER-alpha) signaling pathway using the BG1 cell line in the presence of 0.1 nM 17-beta-estradiol - cell viability counter screen (AID 1259241); also: nearly all actives have a fitted effect of over 40% in size; also: potency is read from the fitted curve at half-maximal effect
Method in brief: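 VM7Luc4E2, 4,000 cells/well, phenol red-free medium + 10% charcoal-stripped FBS; 24 hr plating; cpd + 0.1 nM E2 final, 22 hr 37C/5% CO2; CellTiter-Fluor 30 min, fluorescence.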

[12] = qHTS assay to identify small molecule antagonists of the androgen receptor (AR) signaling pathway using the MDA cell line in the presence of 0.5 nM R1881 - cell viability counter screen (AID 1259242); also: nearly all actives have a fitted effect of over 45% in size; also: potency is read from the fitted curve at half-maximal effect
Method in brief: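 qHTS format. MDA-kb2 (MMTV-luc, AR/GR responsive) + cpd + 0.5 nM R1881 final, 16 hr 37C/0% CO2 → CellTiter-Fluor 30 min → fluorescence intensity.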

[13] = qHTS assay to identify small molecule phospholipidosis (PLD) inducers (AID 1259344; active = well fitted curve in the direction sought with a large enough effect; an effect the other way counts as inactive or inconclusive)
Method in brief: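 Read-out is LipidTOX Red fluorescence (ex 595/em 615) imaged in HepG2 cells after 24 h compound exposure at 37 C, with Hoechst nuclear counterstain (ex 352/em 461) allowing per-cell normalisation.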

[14] = qHTS assay to identify small molecule HDAC inhibitors (AID 1259364);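 also: wild-type HCT-116 cells with endogenous class I/II HDAC activity; top concentration of the series differs between compounds; nearly all actives have a fitted effect of over 45% in size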
Method in brief: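 Quantitative high-throughput format: overnight-seeded HCT-116 cells got compounds for 2 hr at 37C; HDAC-Glo I/II reagent added, 30 min RT, luminescence measured.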

[15] = qHTS assay to identify small molecule agonists of the sonic hedgehog signaling (Shh) pathway - cell viability counter screen (AID 1259366); also: nearly all actives have a fitted effect of over 50% in size; also: potency is read from the fitted curve at half-maximal effect
Method in brief: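 Cytotoxicity counter screen run in the same wells as the Shh reporter assay. NIH/3T3 cells carrying a Gli1 response element–driven luciferase were treated with DMSO-dissolved compounds for 24hr, and live-cell protease activity was measured with CellTiter-Fluor.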

[16] = qHTS assay to identify small molecule antagonists of the sonic hedgehog signaling (Shh) pathway - cell viability counter screen (AID 1259367); also: nearly all actives have a fitted effect of over 55% in size; also: potency is read from the fitted curve at half-maximal effect
Method in brief: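 Fluorescence read-out (CellTiter-Fluor, 1 hr at 37C) taken after 23 hr compound treatment of 3T3 Gli1-Luc cells stimulated with conditioned medium. Cells were seeded at 2,000 per well and pre-incubated 4 hr.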

[17] = qHTS assay to identify small molecule agonists of the sonic hedgehog signaling (Shh) pathway (AID 1259368; calls by dose curve;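 also: NIH/3T3-derived 3T3Gli1-Luc cells carrying a stable Gli1-driven firefly luciferase reporter; series mostly up to about 92 µM; nearly all actives have a fitted effect of over 15% in size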)
Method in brief: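 Quantitative high-throughput format using a Gli1-driven firefly luciferase reporter line derived from NIH/3T3 cells. After a 24 hr compound treatment at 37 C and 5% CO2, luminescence reported Gli1 response element activity.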

[18] = target: Androgen receptor (Homo sapiens) (UniProt P10275); test: qHTS assay to identify small molecule antagonists of the androgen receptor (AR) signaling pathway using the MDA cell line in the presence of 0.5 nM R1881 (AID 1259243); also: nearly all actives have a fitted effect of over 50% in size; also: potency is read from the fitted curve at half-maximal effect
Method in brief: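 Antagonist mode quantitative HTS in MDA-kb2 MMTV-luciferase cells, agonist R1881 at 0.5 nM final, 16 hr exposure at 37C and 0% CO2, luminescent detection.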

[19] = target: Estrogen receptor (Homo sapiens) (UniProt P03372); test: qHTS assay to identify small molecule antagonists of the estrogen receptor alpha (ER-alpha) signaling pathway using the BG1 cell line in the presence of 0.1 nM 17-beta-estradiol (AID 1259244); also: nearly all actives have a fitted effect of over 50% in size; also: potency is read from the fitted curve at half-maximal effect
Method in brief: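 Reporter is a stably transfected luciferase under four estrogen responsive elements in VM7Luc4E2 cells expressing native full-length ER-alpha; inhibition of 0.1 nM (final) 17beta-estradiol-driven signal over 22 h is read by luminescence.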

[20] = qHTS assay to identify small molecule HDAC inhibitors - cell viability counter screen (AID 1259365)
Method in brief: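 Luminescence from CellTiter-Glo, developed 30min at room temperature, reports viability of wild-type HCT-116 cells treated 2hr with compounds at 37 C and 5% CO2 after overnight plating.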
% is scaled to controls: 0 for no effect and ±100 for the full control effect.

Estrogen receptor (Homo sapiens), sequence (P03372 whole entry, looked up): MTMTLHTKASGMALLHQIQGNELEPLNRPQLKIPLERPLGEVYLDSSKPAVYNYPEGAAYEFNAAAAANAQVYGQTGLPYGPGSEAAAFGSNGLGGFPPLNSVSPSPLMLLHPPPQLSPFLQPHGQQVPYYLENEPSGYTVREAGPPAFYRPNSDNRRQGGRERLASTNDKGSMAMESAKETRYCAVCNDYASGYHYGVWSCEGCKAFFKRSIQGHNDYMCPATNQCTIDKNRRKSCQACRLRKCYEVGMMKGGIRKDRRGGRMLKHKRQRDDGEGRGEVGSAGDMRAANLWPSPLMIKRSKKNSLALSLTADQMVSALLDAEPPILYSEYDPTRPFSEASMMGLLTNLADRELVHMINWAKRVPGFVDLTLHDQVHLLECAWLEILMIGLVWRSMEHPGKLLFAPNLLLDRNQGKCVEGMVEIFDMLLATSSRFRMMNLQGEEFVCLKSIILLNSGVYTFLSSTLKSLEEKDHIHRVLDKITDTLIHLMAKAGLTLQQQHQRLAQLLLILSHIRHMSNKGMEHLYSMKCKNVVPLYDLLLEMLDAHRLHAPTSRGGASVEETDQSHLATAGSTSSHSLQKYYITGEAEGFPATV
Androgen receptor (Homo sapiens), sequence (P10275 whole entry, looked up): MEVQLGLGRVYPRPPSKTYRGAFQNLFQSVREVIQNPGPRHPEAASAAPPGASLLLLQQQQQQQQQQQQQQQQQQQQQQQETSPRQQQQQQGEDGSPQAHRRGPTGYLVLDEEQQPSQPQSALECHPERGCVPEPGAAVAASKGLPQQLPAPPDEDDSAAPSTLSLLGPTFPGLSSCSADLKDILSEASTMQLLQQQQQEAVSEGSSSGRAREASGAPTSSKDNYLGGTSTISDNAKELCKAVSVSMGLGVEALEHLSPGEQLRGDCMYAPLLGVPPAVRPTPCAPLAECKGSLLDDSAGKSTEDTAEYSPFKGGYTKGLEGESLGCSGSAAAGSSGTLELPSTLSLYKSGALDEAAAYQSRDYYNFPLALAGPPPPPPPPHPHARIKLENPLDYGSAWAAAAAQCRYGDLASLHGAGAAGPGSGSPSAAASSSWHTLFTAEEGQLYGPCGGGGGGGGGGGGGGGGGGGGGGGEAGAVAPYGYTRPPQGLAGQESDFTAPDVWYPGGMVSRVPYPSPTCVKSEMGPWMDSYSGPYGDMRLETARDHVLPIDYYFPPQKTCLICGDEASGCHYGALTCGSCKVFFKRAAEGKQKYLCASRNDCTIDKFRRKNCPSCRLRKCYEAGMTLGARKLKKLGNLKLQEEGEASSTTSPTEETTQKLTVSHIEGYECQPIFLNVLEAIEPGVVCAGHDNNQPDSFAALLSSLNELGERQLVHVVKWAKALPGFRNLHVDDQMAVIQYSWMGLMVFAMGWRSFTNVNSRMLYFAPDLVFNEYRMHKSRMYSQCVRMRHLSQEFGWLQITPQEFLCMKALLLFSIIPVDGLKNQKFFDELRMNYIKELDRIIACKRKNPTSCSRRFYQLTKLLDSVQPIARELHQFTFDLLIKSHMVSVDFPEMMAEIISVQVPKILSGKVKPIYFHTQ

Cc1cc(C)nc(NS(=O)(=O)c2ccc(N)cc2)n1
inactive: Potency [1] | Potency [2] | Potency [3] | Potency [4] | Potency [5] | Potency [6] | Potency [7] | Potency [8] | Potency [9] | Potency [10] | Potency [11] | Potency [12] | Potency [13] | Potency [14] | Potency [15] | Potency [16] | outcome [17]

CCOc1ccc(NC(C)=O)cc1
inactive: Potency [1] | Potency [3] | Potency [4] | Potency [5] | Potency [7] | Potency [8] | Potency [9] | Potency [10] | Potency [11] | Potency [12] | Potency [18] | Potency [19] | Potency [13] | Potency [14] | Potency [15] | Potency [16] | outcome [17]
inactive and 21.9 µM (active): Potency [6]

CN(C)C(=O)Nc1ccc(Cl)c(Cl)c1
inactive: Potency [1] | Potency [2] | Potency [3] | Potency [4] | Potency [5] | Potency [6] | Potency [7] | Potency [8] | Potency [10] | Potency [11] | Potency [12] | Potency [19] | Potency [13] | Potency [14] | Potency [20] | Potency [15] | Potency [16] | outcome [17]
active: Potency [18] 30.5 µM and 27.3 µM and 23.7 µM

CCCCCCCCCCCC[N+](C)(C)Cc1ccccc1
inactive: Potency [2] | Potency [9] | Potency [11] | Potency [13] | Potency [14] | outcome [17]
active: Potency [1] 38.1 µM and 29.9 µM and 23.9 µM | Potency [3] 17 µM and 23.8 µM and 10.7 µM | Potency [4] 59.7 µM | Potency [5] 21.5 µM and 23.8 µM and 12 µM | Potency [6] 4.28 µM and 4.23 µM and 3.01 µM | Potency [7] 53.9 µM and 59.7 µM | Potency [8] 48 µM and 53.2 µM and 26.8 µM | Potency [10] 53.9 µM and 47.4 µM and 23.9 µM | Potency [12] 47.6 µM and 37.4 µM and 13.3 µM | Potency [15] 53.4 µM and 52.8 µM and 16.8 µM | Potency [16] 66.4 µM

CC(C)C(=O)Nc1ccc([N+](=O)[O-])c(C(F)(F)F)c1
inactive: Potency [1] | Potency [2] | Potency [3] | Potency [4] | Potency [5] | Potency [8] | Potency [9] | Potency [10] | Potency [11] | Potency [12] | Potency [13] | Potency [14] | Potency [15] | Potency [16] | outcome [17]
active: Potency [6] 17.9 µM and 21.9 µM and 10.7 µM | Potency [7] 22.5 µM and 21.9 µM and 9.52 µM | Potency [19] 56 µM and 48.6 µM and 29.8 µM

CCCCCCCC(=O)OCC(COC(=O)CCCCCCC)OC(=O)CCCCCCC
inactive: Potency [1] | Potency [2] | Potency [3] | Potency [4] | Potency [5] | Potency [6] | Potency [7] | Potency [8] | Potency [9] | Potency [10] | Potency [11] | Potency [12] | Potency [19] | Potency [13] | Potency [14] | Potency [15] | Potency [16] | outcome [17]

CNNCc1ccc(C(=O)NC(C)C)cc1
active: Potency [3] 24.5 µM and 19.5 µM
inactive: Potency [1] | Potency [2] | Potency [4] | Potency [5] | Potency [6] | Potency [7] | Potency [8] | Potency [10] | Potency [11] | Potency [12] | Potency [13] | Potency [14] | Potency [20] | Potency [15] | Potency [16] | outcome [17]

COc1ccc2c(c1)c(CC(=O)O)c(C)n2C(=O)c1ccc(Cl)cc1
inactive: Potency [1] | Potency [3] | Potency [4] | Potency [5] | Potency [6] | Potency [7] | Potency [8] | Potency [9] | Potency [10] | Potency [11] | Potency [12] | Potency [18] | Potency [19] | PLD induction [13] 14.5% [at 7.66 µM] | Potency [14] | Potency [20] | Potency [15] | Potency [16] | outcome [17]

O=S1(=O)OC(c2ccc(O)cc2)(c2ccc(O)cc2)c2ccccc21
active: Potency [9] 49 µM | Potency [11] 30.6 µM and 21.7 µM and 8.41 µM | Potency [12] 27.3 µM and 19.3 µM and 10.6 µM | Potency [15] 27.3 µM and 11.9 µM | Potency [16] 21.7 µM and 24.3 µM and 11.9 µM
inactive: Potency [1] | Potency [2] | Potency [3] | Potency [4] | Potency [6] | Potency [7] | Potency [8] | Potency [10] | Potency [13] | Potency [14] | Potency [20] | outcome [17]
61.1 µM (active) and inactive: Potency [19]
49 µM (active) and inactive: Potency [5]

Cc1cc(=O)oc2cc(O)ccc12
inactive: Potency [1] | Potency [2] | Potency [3] | Potency [4] | Potency [5] | Potency [6] | Potency [7] | Potency [8] | Potency [10] | Potency [11] | Potency [12] | Potency [19] | Potency [13] | Potency [14] | Potency [16] | outcome [17]

NS(=O)(=O)O
inactive: Potency [1] | Potency [2] | Potency [3] | Potency [4] | Potency [5] | Potency [6] | Potency [7] | Potency [8] | Potency [9] | Potency [10] | Potency [11] | Potency [12] | Potency [14] | Potency [20] | Potency [15] | Potency [16] | outcome [17]
